Common to all, as to set-up: scale not given: direction of the effect not stated beside the values
Assay [1] deals with Protein translocase subunit SecA (Escherichia coli (strain K12)) (UniProt P10408). As to the kind of experiment: Assay to Identify E. coli SecA ATPase Inhibitors. The assay is classed as functional. As to conditions: 30 µM.
The target of assay [2] is T1, Ubiquitin-activating enzyme e1, putative (Leishmania donovani (strain BPK282A1)) (UniProt E9BSI1).
T1 sequence (whole entry): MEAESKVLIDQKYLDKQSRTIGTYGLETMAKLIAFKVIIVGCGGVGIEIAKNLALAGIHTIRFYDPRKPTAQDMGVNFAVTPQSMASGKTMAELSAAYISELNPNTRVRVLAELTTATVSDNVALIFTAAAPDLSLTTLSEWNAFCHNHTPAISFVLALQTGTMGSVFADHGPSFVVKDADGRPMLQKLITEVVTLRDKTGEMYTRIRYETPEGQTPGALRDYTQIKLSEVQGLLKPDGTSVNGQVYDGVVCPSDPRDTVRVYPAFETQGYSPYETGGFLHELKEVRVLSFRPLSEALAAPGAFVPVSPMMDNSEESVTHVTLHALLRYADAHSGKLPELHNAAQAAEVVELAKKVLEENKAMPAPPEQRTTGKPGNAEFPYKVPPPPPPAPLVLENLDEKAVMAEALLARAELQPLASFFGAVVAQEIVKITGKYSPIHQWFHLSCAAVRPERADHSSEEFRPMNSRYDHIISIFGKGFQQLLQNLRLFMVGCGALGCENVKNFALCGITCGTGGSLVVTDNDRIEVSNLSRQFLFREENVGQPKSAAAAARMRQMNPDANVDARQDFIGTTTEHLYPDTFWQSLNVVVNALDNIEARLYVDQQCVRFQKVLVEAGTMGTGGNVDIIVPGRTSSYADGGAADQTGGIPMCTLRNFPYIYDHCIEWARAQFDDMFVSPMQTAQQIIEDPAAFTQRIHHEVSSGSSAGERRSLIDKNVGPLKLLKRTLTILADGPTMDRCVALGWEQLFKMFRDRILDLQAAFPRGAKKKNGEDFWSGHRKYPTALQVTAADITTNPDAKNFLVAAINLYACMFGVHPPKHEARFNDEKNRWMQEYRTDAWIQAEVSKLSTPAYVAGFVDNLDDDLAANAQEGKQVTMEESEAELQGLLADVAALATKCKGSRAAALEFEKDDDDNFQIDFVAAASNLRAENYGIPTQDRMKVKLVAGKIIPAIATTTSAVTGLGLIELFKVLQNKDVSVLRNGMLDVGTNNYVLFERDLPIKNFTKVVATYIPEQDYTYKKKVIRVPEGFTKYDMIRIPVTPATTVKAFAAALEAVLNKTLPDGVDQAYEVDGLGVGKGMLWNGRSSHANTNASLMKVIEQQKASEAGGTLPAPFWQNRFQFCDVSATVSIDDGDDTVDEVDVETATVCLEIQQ
As to the kind of experiment: Leishmania donovani Ubiquitin Activating Enzyme (LdE1). The assay is classed as functional. The settings on record: 30 µM.

Assay [3] concerns the target AMP-activated protein kinase, AMPK (Homo sapiens) (UniProt P54646+O43741+P54619+Q9UGJ0+Q9Y478+Q13131+Q9UGI9). As to the kind of experiment: AMP-dependent Kinase enzyme assay. An in vitro enzyme assay that detects ADP turnover that is directly proportional to AMPK activity. This uses naive AMPK that is activated during the assay with MK-8722. It counts as functional. The settings on record: 30 µM.

Assay [4] concerns the target Sialic acid-binding Ig-like lectin 9 (Homo sapiens) (UniProt Q9Y336). As to the kind of experiment: Hs-Siglec9 ALPHAscreen SOP 20170721. As to conditions: 10 µM. (In general: In Alpha technology, singlet oxygen from a donor bead excites a nearby acceptor bead.)
For another assay, the system named is Trypanosoma cruzi. Description: Trypanosoma cruzi phosphomannomutase and mannose-1-phosphate guanylyltransferase assay. The assay is classed as functional. The settings on record: 10 µM.
Assay [5] has as its target T2, Arginase-2, mitochondrial (Homo sapiens) (UniProt P78540).
T2 sequence (whole entry): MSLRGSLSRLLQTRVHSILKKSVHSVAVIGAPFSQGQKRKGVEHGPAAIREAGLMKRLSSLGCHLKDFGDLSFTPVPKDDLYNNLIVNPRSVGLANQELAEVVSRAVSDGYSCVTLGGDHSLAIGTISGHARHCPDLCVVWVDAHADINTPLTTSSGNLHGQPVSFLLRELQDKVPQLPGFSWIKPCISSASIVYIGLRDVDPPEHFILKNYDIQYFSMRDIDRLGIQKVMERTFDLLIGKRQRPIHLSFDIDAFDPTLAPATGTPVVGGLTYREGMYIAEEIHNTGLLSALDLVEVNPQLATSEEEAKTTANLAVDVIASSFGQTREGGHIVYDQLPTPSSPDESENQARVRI
As to the kind of experiment: in vitro enzyme assay to detect the production of urea directly proportional to the activity of Arginase II. Also: in the data most compounds retested in dose-response had high values. The assay is classed as functional. As to conditions: 33.3 µM.

The target of assay [6] is T3, Proteasome subunit beta (Trypanosoma cruzi) (UniProt O96673).
T3 sequence (whole entry): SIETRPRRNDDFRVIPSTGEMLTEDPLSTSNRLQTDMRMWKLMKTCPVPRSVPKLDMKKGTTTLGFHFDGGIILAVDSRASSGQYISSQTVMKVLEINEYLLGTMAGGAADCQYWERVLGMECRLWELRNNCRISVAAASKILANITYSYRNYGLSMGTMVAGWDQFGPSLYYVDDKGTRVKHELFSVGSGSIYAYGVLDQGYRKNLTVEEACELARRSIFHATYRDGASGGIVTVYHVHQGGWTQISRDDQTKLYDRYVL
Description: Trypanosoma cruzi proteasome chymotrypsin-like activity (TcProtChymo) assay. Also: in the data most compounds retested in dose-response had high values. As to conditions: 9.37 µM. It counts as functional.

The next assay is filed under the species Homo sapiens. As to the kind of experiment: To identify inhibition of the IFN signalling (Jak-Stat) pathway via expression of an eGFP reporter gene under the control of an IFN-stimulated response element (ISRE) containing MxA promoter. The assay is classed as functional. As to conditions: 30 µM. Background: In a reporter assay the amount or activity of a reporter protein is the signal.

Assay [7] has as its target T4, Tyrosyl-tRNA synthetase, putative (Trypanosoma cruzi (strain CL Brener)) (UniProt Q4DSP6).
T4 sequence (whole entry): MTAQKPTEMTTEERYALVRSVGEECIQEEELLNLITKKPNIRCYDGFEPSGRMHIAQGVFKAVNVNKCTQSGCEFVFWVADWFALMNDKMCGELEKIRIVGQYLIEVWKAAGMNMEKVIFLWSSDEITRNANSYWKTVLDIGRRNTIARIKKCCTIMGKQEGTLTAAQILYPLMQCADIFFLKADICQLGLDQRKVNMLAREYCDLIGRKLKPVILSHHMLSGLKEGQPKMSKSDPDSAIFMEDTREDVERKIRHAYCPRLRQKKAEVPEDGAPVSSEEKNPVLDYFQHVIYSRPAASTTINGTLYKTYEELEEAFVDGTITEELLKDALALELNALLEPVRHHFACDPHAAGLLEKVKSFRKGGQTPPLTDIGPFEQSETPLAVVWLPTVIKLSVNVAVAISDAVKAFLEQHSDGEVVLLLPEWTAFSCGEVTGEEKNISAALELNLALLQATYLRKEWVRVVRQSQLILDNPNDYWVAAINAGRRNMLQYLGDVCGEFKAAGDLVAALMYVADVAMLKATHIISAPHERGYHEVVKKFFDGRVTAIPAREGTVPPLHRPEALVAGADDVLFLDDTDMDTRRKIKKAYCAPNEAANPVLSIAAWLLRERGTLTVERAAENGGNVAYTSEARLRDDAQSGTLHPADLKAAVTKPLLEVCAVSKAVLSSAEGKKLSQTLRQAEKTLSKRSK
Description: Trypanosoma cruzi tyrosyl tRNA synthetase (TcYRS) _High Tyrosine SOP. Also: in the data most compounds retested in dose-response had high values. It counts as functional. The settings on record: 30 µM.

Assay [8] concerns the target T4, Tyrosyl-tRNA synthetase, putative (Trypanosoma cruzi (strain CL Brener)). As to the kind of experiment: Trypanosoma cruzi tyrosyl tRNA synthetase (TcYRS) SOP. The assay is classed as functional. The settings on record: 30 µM.
Assay [9] has as its target Chromo domain-containing protein 1 (Saccharomyces cerevisiae (strain ATCC 204508 / S288c) (Baker's yeast)) (UniProt P32657). Description: ScCHD-1 Enzyme Inhibition Assay. Also: in the data most compounds retested in dose-response had high values. The assay is classed as functional. The settings on record: 30 µM.

The structures appear in SMILES notation. For some of these results: Measured potencies and affinities stand elsewhere.

Sequence of Chromo domain-containing protein 1 (Saccharomyces cerevisiae (strain ATCC 204508 / S288c) (Baker's yeast)) (P32657 whole entry, the tested form may be a part): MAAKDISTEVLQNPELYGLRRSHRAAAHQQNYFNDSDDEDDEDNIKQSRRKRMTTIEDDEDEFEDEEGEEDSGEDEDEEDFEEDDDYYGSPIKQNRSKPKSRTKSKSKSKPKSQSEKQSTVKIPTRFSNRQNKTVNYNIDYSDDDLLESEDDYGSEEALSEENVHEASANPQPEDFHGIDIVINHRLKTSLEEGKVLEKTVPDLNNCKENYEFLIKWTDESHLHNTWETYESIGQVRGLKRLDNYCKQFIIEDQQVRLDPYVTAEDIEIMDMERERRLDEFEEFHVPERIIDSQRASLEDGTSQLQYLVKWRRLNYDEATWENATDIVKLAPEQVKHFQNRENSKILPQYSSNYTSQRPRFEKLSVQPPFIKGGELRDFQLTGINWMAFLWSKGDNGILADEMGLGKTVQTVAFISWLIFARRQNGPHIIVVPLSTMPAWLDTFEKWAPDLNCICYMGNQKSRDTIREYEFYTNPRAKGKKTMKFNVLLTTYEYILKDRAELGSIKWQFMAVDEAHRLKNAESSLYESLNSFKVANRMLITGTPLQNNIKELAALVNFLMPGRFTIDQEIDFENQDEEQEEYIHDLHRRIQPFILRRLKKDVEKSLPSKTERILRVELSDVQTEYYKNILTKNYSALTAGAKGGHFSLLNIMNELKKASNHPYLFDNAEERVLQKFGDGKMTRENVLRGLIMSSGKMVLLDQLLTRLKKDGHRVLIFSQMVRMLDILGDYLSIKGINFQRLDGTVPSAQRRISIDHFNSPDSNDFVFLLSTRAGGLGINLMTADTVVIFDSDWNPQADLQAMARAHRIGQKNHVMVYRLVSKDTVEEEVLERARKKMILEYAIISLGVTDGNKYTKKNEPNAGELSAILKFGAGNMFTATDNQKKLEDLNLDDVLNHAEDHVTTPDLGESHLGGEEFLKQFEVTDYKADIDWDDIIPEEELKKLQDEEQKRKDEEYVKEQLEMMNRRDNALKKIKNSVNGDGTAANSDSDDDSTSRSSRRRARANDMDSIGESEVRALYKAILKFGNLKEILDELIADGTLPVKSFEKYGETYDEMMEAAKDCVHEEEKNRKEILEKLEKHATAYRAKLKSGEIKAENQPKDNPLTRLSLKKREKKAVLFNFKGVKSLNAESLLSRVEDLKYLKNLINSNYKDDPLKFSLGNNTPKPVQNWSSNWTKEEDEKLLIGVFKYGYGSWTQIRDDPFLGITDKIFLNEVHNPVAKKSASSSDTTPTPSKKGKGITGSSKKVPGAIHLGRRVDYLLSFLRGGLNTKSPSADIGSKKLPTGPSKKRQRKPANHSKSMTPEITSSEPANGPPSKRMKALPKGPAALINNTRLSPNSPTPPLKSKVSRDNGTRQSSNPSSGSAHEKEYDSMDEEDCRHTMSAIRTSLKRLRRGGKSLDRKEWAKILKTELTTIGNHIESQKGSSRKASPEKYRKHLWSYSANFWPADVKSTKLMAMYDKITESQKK
Sequence of Sialic acid-binding Ig-like lectin 9 (Homo sapiens) (Q9Y336 whole entry): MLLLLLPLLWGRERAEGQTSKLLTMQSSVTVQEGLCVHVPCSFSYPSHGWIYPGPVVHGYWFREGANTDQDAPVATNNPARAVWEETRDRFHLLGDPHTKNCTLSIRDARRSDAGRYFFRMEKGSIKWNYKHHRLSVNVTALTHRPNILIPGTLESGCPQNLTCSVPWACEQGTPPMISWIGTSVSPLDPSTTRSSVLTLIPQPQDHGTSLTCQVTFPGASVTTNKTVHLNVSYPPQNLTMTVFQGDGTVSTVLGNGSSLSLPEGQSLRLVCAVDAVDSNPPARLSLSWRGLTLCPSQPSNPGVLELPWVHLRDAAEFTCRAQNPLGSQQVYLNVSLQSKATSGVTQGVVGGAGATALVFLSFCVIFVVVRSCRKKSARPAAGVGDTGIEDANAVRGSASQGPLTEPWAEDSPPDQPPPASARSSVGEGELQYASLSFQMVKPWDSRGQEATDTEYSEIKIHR
Sequence of Protein translocase subunit SecA (Escherichia coli (strain K12)) (P10408 whole entry): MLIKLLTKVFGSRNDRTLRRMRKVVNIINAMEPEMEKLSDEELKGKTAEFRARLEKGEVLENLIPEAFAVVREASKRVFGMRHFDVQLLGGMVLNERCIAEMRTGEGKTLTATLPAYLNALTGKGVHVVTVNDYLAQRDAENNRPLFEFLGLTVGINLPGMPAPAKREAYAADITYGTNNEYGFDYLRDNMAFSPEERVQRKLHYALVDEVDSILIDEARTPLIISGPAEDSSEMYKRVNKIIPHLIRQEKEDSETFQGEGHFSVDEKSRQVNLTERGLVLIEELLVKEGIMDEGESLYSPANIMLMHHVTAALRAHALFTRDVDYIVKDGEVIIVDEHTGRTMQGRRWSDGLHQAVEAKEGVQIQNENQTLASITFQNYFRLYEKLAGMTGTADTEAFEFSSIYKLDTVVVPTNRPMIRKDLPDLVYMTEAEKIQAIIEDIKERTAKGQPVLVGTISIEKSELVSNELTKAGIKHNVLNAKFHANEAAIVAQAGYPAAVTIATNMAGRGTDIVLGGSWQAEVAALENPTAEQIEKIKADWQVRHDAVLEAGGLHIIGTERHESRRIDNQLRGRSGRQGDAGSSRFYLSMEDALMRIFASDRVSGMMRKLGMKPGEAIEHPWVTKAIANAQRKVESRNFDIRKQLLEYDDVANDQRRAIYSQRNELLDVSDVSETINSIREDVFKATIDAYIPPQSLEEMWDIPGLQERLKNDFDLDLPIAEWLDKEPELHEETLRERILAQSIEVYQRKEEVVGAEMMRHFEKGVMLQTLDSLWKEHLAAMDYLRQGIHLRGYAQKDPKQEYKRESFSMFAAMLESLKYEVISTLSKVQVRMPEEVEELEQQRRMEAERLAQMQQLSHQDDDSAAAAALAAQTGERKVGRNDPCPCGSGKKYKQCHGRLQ

For `Cc1noc(CN2CCC(c3ccnn3CCO)CC2)n1`, the Percent Effect in assay [1] was -3.55%; in assay [2] it was 12.7%; in [3] it was -1.18%; in assay [4] it was -2.56%; in the assay with Trypanosoma cruzi, 8.59%; in assay [5] it was -0.76%. Besides, the Percent Effect in assay [6] is 8.76%; in the assay filed under Homo sapiens, 4.82%; in assay [7] it was 6.4%; in assay [8] it was 16.5%; in assay [9], -6.79%.
Turning to `Cn1ccnc1CC1CCCN(C(=O)Nc2cccn(C)c2=O)C1` (stereo unspecified), the Percent Effect was -3.36% in assay [1]; 5.41% in assay [2]; -17.1% in assay [3]; 6.3% in assay [4]; 2.93% in the assay with Trypanosoma cruzi; 27.9% in assay [5]. For the same molecule, the Percent Effect in [6] is 12.9%; in the assay filed under Homo sapiens it was 4.41%; in [7], 8.91%; in assay [8] it was 13.4%; in [9] it was -5.06%.
Turning to `CN(C)C(=O)CNC(=O)CCn1ncc2c(Cl)cccc21`, the Percent Effect in assay [1] was -5.52%; in assay [2], 4%; in assay [3], 2.92%; in [4], 1.65%; in the assay with Trypanosoma cruzi, 3.73%; in [5], -7.57%. Further, the Percent Effect in assay [6] was 14.1%; in the assay listed under Homo sapiens, 16.1%; in [7] it was 2.12%; in assay [8], 7.69%; in assay [9], -12.3%.
Take `O=C(NCCc1ccccn1)NC1CCN(c2ncccn2)CC1`: the Percent Effect in assay [1] is -2.63%; in assay [2], 16.4%; in [3] it was 1.28%; in [4] it was 3.94%; in the assay with Trypanosoma cruzi it was -1.59%; in [5], 2%. The Percent Effect was 12.9% in [6]; -1.99% in the assay filed under Homo sapiens; 9.38% in assay [7]; 23.5% in assay [8]; -4.07% in assay [9].
In the case of `COCc1cnc2n1CCN(C(=O)C1=CCCCC1)C2C` (stereo unspecified), the Percent Effect was 2.94% in assay [1]; 17.3% in [2]; -3.72% in assay [3]; -2.8% in assay [4]; -1.77% in the assay on Trypanosoma cruzi; -16.7% in assay [5]. For the same molecule, the Percent Effect in assay [6] was 15.5%; in the assay listed under Homo sapiens, 33%; in assay [7] it was 3.17%; in assay [8], 12.8%; in assay [9] it was -8.38%.
Consider `COc1cc(C(=O)NS(=O)(=O)c2cccc(C#N)c2)ccc1C`, for which the Percent Effect in assay [1] is -1.35%; in [2], -10.8%; in assay [3] it was -1.79%; in assay [4], 1.78%; with Trypanosoma cruzi, 7.15%; in [5], -0.554%. Also, the Percent Effect in assay [6] was 2.33%; in the assay listed under Homo sapiens it was 10.3%; in [7], -5.94%; in assay [8] it was -1.22%; in assay [9], -2.42%.
Take `CS(=O)(=O)N1CCOCC2(CCN(C(=O)c3cccnc3)CC2)C1`: the Percent Effect was 0.0699% in assay [1]; 2.74% in assay [2]; 2.01% in assay [3]; -0.0941% in assay [4]; 2.78% with Trypanosoma cruzi; 4.79% in [5]. Moreover, the Percent Effect is 9.33% in assay [6]; -18.8% in the assay listed under Homo sapiens; 0% in [7]; 3.7% in [8]; -3.11% in [9].
Consider `CN(Cc1ccco1)[C@@H]1CN(C(=O)c2ccnnc2)C[C@@H]2CCCO[C@@H]21`, for which the Percent Effect in [1] was -2.86%; in assay [2] it was 2.74%; in assay [3], -3.12%; in [4], 2.33%; in the assay with Trypanosoma cruzi, 4.76%; in assay [5] it was 2.4%. The Percent Effect in [6] was 0.77%; in the assay filed under Homo sapiens, -17.3%; in [7] it was 2.08%; in assay [8], 8.64%; in [9] it was 1.23%.
Turning to `CC(=O)N1CCCC1c1ccc(-c2c(C)noc2C)cn1` (stereo unspecified), the Percent Effect in assay [1] is 0.953%; in [2], -4.05%; in [3], 8.36%; in assay [4] it was 2.83%; in the assay on Trypanosoma cruzi, -3.56%; in assay [5], 6.26%. Further, the Percent Effect was 4.52% in assay [6]; 5.24% in the assay listed under Homo sapiens; -1.07% in assay [7]; -3.9% in [8]; 3.24% in assay [9].
`c1ccc(CCN2CCN(c3ccc4nncn4n3)CC2)nc1`: the Percent Effect in assay [1] is -3.09%; in assay [2] it was 5.2%; in assay [3], 9.47%; in assay [4] it was 7.22%; in the assay on Trypanosoma cruzi it was -4.49%; in assay [5], 3.56%. In addition, the Percent Effect was 3.72% in assay [6]; 21.7% in the assay listed under Homo sapiens; 2.91% in [7]; 7.32% in assay [8]; -0.331% in assay [9].
In the case of `O=C(NCC1(CO)CC1)c1cccc2ccccc12`, the Percent Effect was -5.68% in [1]; 2.74% in [2]; 20.9% in [3]; -5.02% in assay [4]; -4.9% with Trypanosoma cruzi; -0.455% in [5]. In addition, the Percent Effect in assay [6] was 10.7%; in the assay listed under Homo sapiens it was 0.244%; in [7] it was 6.45%; in assay [8] it was 2.5%; in [9] it was -1.94%.

The values are drawn from ChEMBL document CHEMBL3988442, “University of Dundee, Small-Polar-MMV Screening Library” (2021).
